Screening data as filed in PubChem BioAssay.
Only some compounds are listed: those with a hit (about 21% of all), similar ones and a draw of the others.
Shiga toxin inh: blocks Shiga toxin action in Vero cells; inhibition, % at 38.7 µM; hit rate 9.2% among 290,000; Vero cells, Shiga toxin protein synthesis inhibition reporter; AID 2315; in the data active = inhibition mostly above about 28%, no sharp cut-off; inactive = mostly below about 43%; note: 0% is about no effect
Pf growth 48h: inhibits P. falciparum growth in the first generation, 48 h. Potency, µM (top dose mostly 28.7 µM), for inactives: top-dose activity change, negative = inhibition, usual class: inhibitors. hit rate 5.9% among 310,000. P. falciparum luciferase growth in erythrocytes, 48 h; note: potency is the fitted concentration of half-maximal effect; % is set by controls: 0 for no effect and ±100 for the full control effect
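First compound was added to culture medium, then infected red cells at 0.1% parasitemia and 2% hematocrit (final). After incubation at 37 C under 5% CO2, luciferase detection reagent was dispensed and light output recorded.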
CHX counter: affects cycloheximide protein synthesis inhibition readout, counter-screen | cell reporter, cycloheximide protein synthesis inhibition counterscreen | hit rate 12% among 300,000 | max response, %; in the data active = max response mostly above about 13%, no sharp cut-off; inactive = mostly below about 14%; note: read at 38.3 µM for the half of the compounds with a filed dose; 0% is about no effect
Pf growth 96h: P. falciparum growth inhibition at 96 hour, primary screen for plastid delayed-death inhibitors; hit rate 6.9% among 320,000; Potency, µM (doses to about 28.7 µM), for inactives: at the top dose activity change, negative = inhibition, most hits filed as inhibitors; P. falciparum luciferase reporter growth, 96 h; note: potency is the fitted concentration of half-maximal effect; % is set by controls: 0 for no effect and ±100 for the full control effect
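Infected RBCs, 2% Hct / 0.05% parasitemia final; luciferase-reporter P. falciparum; cpd 96 h, 37 C, 5% CO2; luciferase detection reagent; luminescence.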
HCV inhibitor: HCV inhibition. AID 651820. Potency, µM (series often up to 41.8 µM), without a hit: top-dose activity change, negative = inhibition, actives largely listed as inhibitors. Huh7.5.1 HCVcc-Cre infection, luciferase reporter, 44 h. hit rate 3.4% among 340,000; note: potency is the fitted concentration of half-maximal effect; % is set by controls: 0 for no effect and ±100 for the full control effect
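After 44 h co-culture of compound, cells and HCVcc-Cre (~0.5 moi), substrate is added for 15 min at room temperature and luciferase measured over 15 sec. Cells were seeded at 1,000/well and pre-cultured 4 h.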
HCMV antiviral: blocks human cytomegalovirus replication; hit rate 4.5% among 410,000; HFF cells, HCMV-luciferase reporter, 72 h; stronger effect = lower value; activity change, negative = inhibition, % at 57.5 µM; AID 1259415; in the data active = activity change below about -60%; inconclusive = no clear call, values can overlap the other calls; inactive = above about -39%; note: % is set by controls: 0 for no effect and ±100 for the full control effect
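HFF cells seeded 16 h at 37C, treated with compounds, infected with luciferase-reporter HCMV at MOI 1 PFU/cell; luciferase read at 72 h post infection, normalized to buffer-only and Salinomycin controls.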
Active calls of the source: *; ? = inconclusive; · = no result shown; ! = not active in a repeat. Unless noted, calls come from the whole dose curve; as a rule, active = well fitted inhibition curve with a large enough effect; inconclusive = small, poorly fitted or top-dose-only effect, or another doubt; inactive = no such curve, though single readings can be large or run the other way.

SMILES	Shiga toxin inh	Pf growth 48h	CHX counter	Pf growth 96h	HCV inhibitor	HCMV antiviral
CS(=O)(=O)c1cccc(-c2nnc(NC(=O)c3ccc(S(=O)(=O)N4CCCC4)cc3)o2)c1	·	?	·	13µM*	22%	-24
CCOC(=O)N1CCN(C(=O)c2ccc3c(c2)NC(=O)/C(=C\c2cccc(C)c2)S3)CC1	10	?	-2	?	?	?
C#CCOCCOCCOCCNc1nc(N2CCN(C(=O)CCCCCCCCCCNC(=O)[C@H](CCCCN)n3cc(C[C@@H](C)CC)nn3)CC2)nc(N2CCN(C(=O)CCCCCCCCCCNC(=O)[C@@H]([C@H](C)O)n3cc(C)nn3)CC2)n1	·	2.1µM*	·	0.37µM*	?	·
CCOc1ccc(NC(=O)CSc2ccccc2N)cc1	118*	-5%	39*	-2%	-14%	82
CN(Cc1nc(-c2cccnc2)no1)S(=O)(=O)c1ccccc1	11	17%	9	·	4%	12
Cc1cc(C(=O)N/N=C2\CCCc3ccccc32)c(C)o1	51	89%	26*	49%	-8%	11
CCc1cccc(CC)c1NC(=O)CSc1nnc(CCC(=O)O)c(=O)[nH]1	-3	29%	6	141%	5%	-38
CCC1CN(C(=O)N2CCC(C(=O)O)CC2)c2cc(C)ccc2O1 (stereo not drawn)	·	·	·	·	·	6
Cn1cccc1/C=N\NC(=O)Cc1ccc(Br)c2ccccc12	-15	-19%	13	-11%	10µM*	-80*
CCc1nc2nc(C)c(NS(=O)(=O)c3ccc(C)cc3)c(=O)n2[nH]1	·	·	·	·	·	5
Cn1c2ccc(F)cc2c2nnc(SCCN3CCCCC3)nc21	12	?	4	?	11µM*	-86*!
OC(Cn1nnc2ccccc21)Cn1c(C(F)(F)F)nc2ccccc21 (stereo not drawn)	-6	27%	-4	?	7%	0
O=C(Cn1c(CCCO)nc2ccccc21)Nc1ccccc1-c1ccccc1	-5	4%	-1	3%	4%	2
CC1(C)C2CCC1(CS(=O)(=O)N1CCCc3ccccc31)C(=O)C2 (stereo not drawn)	22	9%	18*	63%	7%	43
O=c1[nH]c2ccccc2c2cn(-c3ccccc3)nc12	61*	-19%	18*	?	7%	69
FC(F)(F)c1ccc(N/N=C/c2cccnc2)nc1	71*	?	41*	?	14%	37
CC1=C(C(=O)Nc2cccc(C(F)(F)F)c2)C(c2ccccc2)n2ncnc2N1 (stereo not drawn)	·	·	·	·	·	1
COCCOC(=O)C1=C(C)NC(=O)NC1c1ccc(-c2cc(Cl)ccc2Cl)o1 (stereo not drawn)	-11	-13%	-2	42%	?	-29
O=C(CN1C(=O)C(c2ccccc2)Oc2cccnc21)NCc1ccccc1F (stereo not drawn)	9	?	17	9.3µM*	?	-27
COc1ccc(N(Cc2cccs2)C(=O)c2ccc(OCC(C)C)cc2)cc1	·	·	·	·	·	18
Cc1ccc(/C(O)=C2\C(=O)C(=O)N(C)C2c2ccccc2[N+](=O)[O-])cc1 (stereo not drawn)	·	57%	37*	63%	25%	49
CCCN(C(=O)Cc1coc2cc(C)c(C)cc12)c1c(N)n(Cc2ccccc2)c(=O)[nH]c1=O	·	?	·	?	2%	-5
COc1cccc(NC(=O)[C@H](C)NC(=O)N2CCn3c2nc2ccccc23)c1	-4	?	10	?	6%	7
COc1ccc(C(=O)/C=C/N(C)C)cc1OC	2	19%	-4	25%	3%	12
Cc1cc(C)c(S(=O)(=O)N2CCCc3ccccc32)c(C)c1	-18	13µM*	1	?	-8%	-22
SMILES	Shiga toxin inh	Pf growth 48h	CHX counter	Pf growth 96h	HCV inhibitor	HCMV antiviral
O=[N+]([O-])c1cc(Br)c(O)c(/C=N/Nc2nnnn2-c2cccc3ccccc23)c1	18	·	-2	?	10%	2
CCCCc1nc2ccccc2c(=O)n1NC(=O)c1c(O)c2c(n(CC(C)C)c1=O)CCCC2	-7	?	-3	?	-2%	-79*
Cc1cccc(CSc2nc3c(c(-c4cccs4)c2C#N)CN(C)CC3)c1	-9	?	-7	?	?	-3
CN(C(=S)Nc1ccccc1)c1ccccc1	-8	6%	-3	-3%	-1%	1
CCOC(=O)CSCc1cn2cc(Cl)ccc2n1	54	11%	24*	·	4%	-19
CN(C)CCCN(C(=O)COc1ccccc1)c1nc2ccc(Cl)cc2s1	12	14%	10	-62%	?	0
COCCCNCCCOc1ccc(Cl)cc1C(C)(C)C	-10	?	-3	?	7.1µM*	-27
Cc1cccc(S(=O)(=O)c2c(N)n(/N=C/c3ccccc3)c3nc4ccccc4nc23)c1	15	·	-3	24%	2%	-30
CCOc1ccccc1NC(=O)CSc1n[nH]c(N)n1	-9	7%	-3	?	8%	-22
CCC(=O)OCC(=O)[C@@]1(OC(=O)CC)[C@@H](C)C[C@H]2[C@@H]3CCC4=CC(=O)C=C[C@]4(C)[C@@]3(F)[C@@H](O)C[C@@]21C	-7	·	7	·	·	·
O=C(Nc1ccc(-c2nc3cc(NC(=O)c4ccccc4F)ccc3o2)cc1)c1ccccc1F	·	·	·	·	·	6
COc1ccccc1-n1cnnc1SCC(=O)NC1CCCC1	·	4%	·	29%	-7%	-28
CCOc1ccc(N(CC(=O)NCc2ccccc2OC)S(C)(=O)=O)cc1	92*	41%	43*	·	2%	109
CCN(CC)c1ccc(/C=N/NC(=O)c2ccco2)c(O)c1	76*	?	38*	-86%	?	-103*
Oc1ccc(Cl)cc1CNCC1CCCO1 (stereo not drawn)	-11	-22%	-2	·	3%	8
Cc1cccc(N(C)C(=O)C2CCN(S(=O)(=O)c3cccc4nonc34)CC2)c1	·	·	·	·	·	-17
O=C(NCCOc1ccc(F)cc1)c1ccccc1SCc1ccccc1	-2	10%	1	-28%	?	-62*
N=c1c2c(-c3ccccc3)c(-c3ccccc3)n(Cc3ccco3)c2ncn1Cc1ccccc1	12	·	3	2.6µM*	-19%	-1
COc1ccc2c(c1)CCC(=O)C(C)CCO2 (stereo not drawn)	·	·	·	·	·	4
Cc1ccc(S(=O)(=O)N2CCOCC2)cc1C(=O)OCC(=O)N(Cc1ccccc1)C(C)C	·	15µM*	·	?	?	-22
COc1ccccc1NC(=O)c1ccc(S(=O)(=O)N(C)C)cc1	-6	33%	-1	21%	2%	81
CCOc1cccc2sc(N(CCCN(C)C)C(=O)c3ccc(S(=O)(=O)N(CC)Cc4ccccc4)cc3)nc12	-16	?	-6	-36%	?	?
CCOC(=O)C1CCN(C(=O)c2cc3sc(C)cc3n2C)CC1	·	·	·	·	·	50
CN1CCN(CC(O)COC(c2ccccc2)c2ccccc2)CC1 (stereo not drawn)	-5	0%	9	-2%	16µM*	?
